For 9 compounds, growth results are on record in PubChem BioAssay (NCI).

Among the test systems are HCT-15 colon; HT29 colon; SNB-19 CNS; U251 CNS; PC-3 prostate; UACC-62 melanoma; LOX IMVI melanoma; SK-MEL-2 melanoma; EKVX NSCLC; SN12C renal; UO-31 renal; TK-10 renal; ACHN renal; CAKI-1 renal; A498 renal; CCRF-CEM leukemia; MOLT-4 leukemia; SK-MEL-28 melanoma; SK-MEL-5 melanoma.
Assay in all cases: NCI-60 one-dose screen, 48 h (100 = growth as untreated, 0 = no growth, -100 = all killed)
What all share (conditions): 10 µM unless noted

Molecules are shown by their SMILES. About 83,000 compounds went through this panel and 20% of them were active in at least one assay; those are over-represented in the sample as a whole.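 Results are percent growth after 48 hours of single-concentration exposure. 100 means growth as in untreated cells, lower positive values show inhibition; negative values down to -100 show cell death.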 A number with no mark means an inactive call. Active and inactive are the calls of the source. The calls were made as follows: active = growth percent below 10; inactive = the rest.

With `NC(=O)CCCN1C/C(=C\c2ccccc2)C(=O)c2ccccc21`, the growth was 105% in the test with HCT-15 colon; 93.2% in the test on HT29 colon; 88.7% in the test on SNB-19 CNS; 96.7% with U251 CNS; 89.6% in the test with PC-3 prostate; 87.2% in the test with UACC-62 melanoma. For the same compound, the growth in the test on LOX IMVI melanoma was 104%; with SK-MEL-2 melanoma it was 90.4%; in the test with EKVX NSCLC it was 106%; in the test with SN12C renal, 92.4%; with UO-31 renal, 78.1%; in the test on TK-10 renal, 95%. Moreover, the growth in the test with ACHN renal was 98.7%; with CAKI-1 renal it was 90.6%; in the test with A498 renal it was 107%; in the test with CCRF-CEM leukemia it was 110%; in the test with MOLT-4 leukemia it was 104%.
`Fc1ccc(Nc2nc(NCCNc3ccnc4cc(Cl)ccc34)nc(N3CCOCC3)n2)cc1`: the growth with HCT-15 colon is 10.5%; with HT29 colon, -45.5% (active); in the test on SNB-19 CNS, 86.7%; with U251 CNS, 39%; in the test on PC-3 prostate, 38.2%; in the test on UACC-62 melanoma it was 47.7%. Further, the growth in the test on LOX IMVI melanoma was 15.5%; in the test with SK-MEL-2 melanoma, 50.7%; in the test on SN12C renal it was 63.8%; with UO-31 renal, 45.2%; with TK-10 renal, 86.2%; with ACHN renal it was 55.4%. The growth is 76.9% in the test on CAKI-1 renal, 8.73% (active) in the test on A498 renal, 49.1% in the test on CCRF-CEM leukemia and 25.2% with MOLT-4 leukemia.
As for `COc1ccc(C(=O)N2NC(=O)/C(=C/c3ccc(Br)cc3)N=C2c2ccccc2)cc1`, the growth was 94.8% in the test on HCT-15 colon; 93.2% with HT29 colon; 87.4% in the test with SNB-19 CNS; 72.9% in the test on U251 CNS; 68.3% with UACC-62 melanoma; 87.9% in the test with LOX IMVI melanoma. Besides, the growth with SK-MEL-28 melanoma was 94.5%; with EKVX NSCLC, 95.7%; in the test with SN12C renal, 74.1%; in the test with UO-31 renal, 92.8%; with TK-10 renal it was 107%; with ACHN renal it was 87.8%. Also, the growth was 96.9% in the test on CAKI-1 renal, 83.5% with A498 renal and 17.3% in the test on MOLT-4 leukemia.
Take `CN(C[C@H]1Cc2c(cccc2N2CCN(Cc3ccccn3)CC2)CN1)[C@H]1CCCc2cccnc21`: the growth in the test with HCT-15 colon is 37.3%; with HT29 colon, 36.9%; in the test on SNB-19 CNS, 57.6%; with PC-3 prostate it was 45.7%; in the test on SK-MEL-5 melanoma, 55.8%; with UACC-62 melanoma, 85.1%. Moreover, the growth in the test with LOX IMVI melanoma is 44.9%; with SK-MEL-28 melanoma it was 88.5%; in the test with SK-MEL-2 melanoma, 73.2%; with EKVX NSCLC, 54.8%; in the test on SN12C renal, 53.5%; in the test on UO-31 renal, 20.1%. Also, the growth was 58.7% in the test on TK-10 renal; 43.2% in the test with ACHN renal; 42.8% with CAKI-1 renal; 65.9% in the test with A498 renal; 41.2% in the test with CCRF-CEM leukemia; 41% in the test with MOLT-4 leukemia.
With `CC(C)(C)n1cc(-c2ccnc(NCCCNS(=O)(=O)c3ccccc3)c2)c(-c2cccc(O)c2)n1`, the growth with HCT-15 colon was -4.07% (active); with HT29 colon, 8.45% (active); in the test with U251 CNS, 48.5%; in the test with PC-3 prostate, 30.3%; with SK-MEL-5 melanoma, 16.1%; in the test with UACC-62 melanoma it was 59.8%. The growth in the test with LOX IMVI melanoma is -43.3% (active); in the test on SK-MEL-28 melanoma, 44.1%; in the test with SK-MEL-2 melanoma it was 60.1%; in the test on EKVX NSCLC, 57.3%; with SN12C renal, 52.8%; in the test on UO-31 renal, 55.7%. Further, the growth in the test with TK-10 renal is 89.7%; with ACHN renal, 45.6%; with CAKI-1 renal, 52.9%; in the test with A498 renal, 40.2%; in the test with CCRF-CEM leukemia it was 35.1%; with MOLT-4 leukemia, 32.1%.
For the compound `O=C(Nc1cccc(-n2cc(-c3ccncc3)c(-c3ccc(Cl)c(O)c3)n2)c1)Nc1cc(C(F)(F)F)cc(C(F)(F)F)c1`, the growth is -7.23% (active) in the test with HCT-15 colon; -56% (active) in the test on HT29 colon; 11.3% in the test on SNB-19 CNS; -32.4% (active) in the test on PC-3 prostate; -65.6% (active) in the test with UACC-62 melanoma; -94.1% (active) in the test with LOX IMVI melanoma. For the same compound, the growth with SK-MEL-28 melanoma is -62.4% (active); in the test on SK-MEL-2 melanoma it was -73.7% (active); in the test on SN12C renal it was -36.1% (active); in the test with UO-31 renal, -34.4% (active); in the test on TK-10 renal, -24.6% (active); in the test with ACHN renal, 8.48% (active). Besides, the growth in the test with CAKI-1 renal is 8.94% (active); in the test on A498 renal it was -18.6% (active); in the test on CCRF-CEM leukemia it was -16% (active); with MOLT-4 leukemia it was -18.5% (active).
For `COc1ccc(/C=C2\N=C(c3ccccc3)N(C(=O)c3ccccc3O)NC2=O)cc1`, the growth was 104% with HCT-15 colon; 104% with HT29 colon; 96.6% in the test with SNB-19 CNS; 94.2% in the test on U251 CNS; 101% with SK-MEL-5 melanoma; 82.8% in the test on UACC-62 melanoma. The growth in the test on LOX IMVI melanoma was 95.6%; with SK-MEL-28 melanoma, 109%; in the test with EKVX NSCLC it was 88.3%; in the test on SN12C renal, 86.6%; with UO-31 renal, 95.9%; in the test on TK-10 renal, 97.7%. For the same compound, the growth is 103% in the test with ACHN renal, 97.9% with CAKI-1 renal, 73.6% in the test with A498 renal and 48.3% with MOLT-4 leukemia.
Take `N[C@@H]1CCN(C(=O)c2cc3cc(Cl)c(F)c(F)c3[nH]2)C1`: the growth in the test with HCT-15 colon was 96.8%; with HT29 colon, 88%; in the test on SNB-19 CNS, 90.2%; in the test with U251 CNS, 86.2%; in the test on PC-3 prostate, 90.5%; with UACC-62 melanoma, 104%. The growth with LOX IMVI melanoma was 84%; with SK-MEL-2 melanoma it was 99.4%; in the test on EKVX NSCLC it was 86.9%; in the test on SN12C renal it was 90.6%; in the test on UO-31 renal, 63.4%; in the test on TK-10 renal, 101%. The growth with ACHN renal is 90.9%; in the test on CAKI-1 renal it was 68%; in the test with CCRF-CEM leukemia, 102%; in the test on MOLT-4 leukemia, 94.7%.
As for `CC(=O)c1cc2c(N)c(C(=O)Nc3cccc4c3OCCO4)sc2nc1C`, the growth in the test with HCT-15 colon was 97.3%; with HT29 colon, 103%; in the test with SNB-19 CNS, 93.2%; in the test on PC-3 prostate, 91.4%; in the test with SK-MEL-5 melanoma, 95.3%; with UACC-62 melanoma it was 67.8%. In addition, the growth was 97.5% in the test with LOX IMVI melanoma; 94% in the test on SK-MEL-28 melanoma; 67.1% in the test on SK-MEL-2 melanoma; 102% with EKVX NSCLC; 103% in the test with SN12C renal; 90.2% with UO-31 renal. Further, the growth with TK-10 renal was 104%; in the test on ACHN renal, 104%; in the test with CAKI-1 renal it was 71.7%; in the test with A498 renal it was 8.65% (active); with CCRF-CEM leukemia it was 96.7%; in the test with MOLT-4 leukemia, 97.4%.
